Results filed as inconclusive are left out. A number with no mark means an inactive call. Activity calls are given as the source filed them. The call rests on the fitted dose curve; tested in HEK293 reporter line.
On the % scale 0 is the no-effect control and ±100 the full control effect; potency means the concentration at half of the fitted maximal effect.

The nature of the test: qHTS for Inhibitors of the Functional Ribonucleoprotein Complex (vRNP) of Lymphocytic Choriomeningitis Arenaviruses (LCMV): Viability assay - alamar blue signal for LCMV Primary Screen (AID 1347085). Further: nearly all actives have a fitted effect of over 80% in size. To be noted: alamar blue viability counter-screen, LCMV vRNP screen cells; series mostly up to 57.5 µM; activity change, negative = lower viability: at the top concentration.
For the compound `CCN(CC)C(=O)[C@@H]1C=C2c3cccc4[nH]cc(c34)C[C@H]2N(C)C1`, the “activity change, negative = lower viability” value was -36.6% [at 222 µM].
For `CO[C@H]1C[C@@H]2CC[C@@H](C)[C@@](O)(O2)C(=O)C(=O)N2CCCC[C@@H]2C(=O)O[C@H]([C@H](C)C[C@@H]2CC[C@H](OCCO)[C@H](OC)C2)CC(=O)[C@H](C)C=C(C)[C@@H](O)[C@@H](OC)C(=O)[C@H](C)C[C@H](C)C=CC=CC=C1C`, the Potency is 0.0769 µM (active).
As for `CNCCCCOc1ccccc1Cc1ccccc1`, the “activity change, negative = lower viability” value is -12.3%.
Same read-out and setting: next, `C#CC(O)(C=CCl)CC` (centres undefined): 8.63%; `COCC(=O)Nc1c(I)c(C(=O)NCC(O)CO)c(I)c(C(=O)N(C)CC(O)CO)c1I` (centres undefined): 0.383%; `CCCc1ccc(OCC(=O)N2CCN(C(=O)COc3ccc(CCC)cc3OC)CC2)c(OC)c1`: 3.48%.
In the case of `Nc1nc(Cl)nc2c1ncn2[C@H]1C[C@H](O)[C@@H](CO)O1`, the Potency was 8.63 µM (active).
Regarding `CC(=O)N1CCN(c2ccc(OC[C@H]3CO[C@](Cn4ccnc4)(c4ccc(Cl)cc4Cl)O3)cc2)CC1`, the “activity change, negative = lower viability” value was 14.9%.
For the compound `CN(C)CCc1c[nH]c2cccc(OP(=O)(O)O)c12`, the “activity change, negative = lower viability” value is 26.2% [at 115 µM].
On the same count and under the same terms, the figure for `Cc1cc(O)c2ccccc2c1O` is -7.38%.
For the compound `COc1cccc2c1C(=O)c1c(O)c3c(c(O)c1C2=O)C[C@@](O)(C(=O)CO)C[C@@H]3O[C@H]1C[C@H](N)[C@@H](O)[C@H](C)O1`, the Potency was 1.09 µM (active).
For the compound `CN(C)c1ccc2nc3ccc(=[N+](C)C)cc-3sc2c1`, the Potency was 24.3 µM (active).
Regarding `CC(=O)OC[C@H]1O[C@@H](n2ncc(=O)[nH]c2=O)[C@H](OC(C)=O)[C@@H]1OC(C)=O`, the “activity change, negative = lower viability” value is -101%.
On to `COc1cc2nc(Cl)nc(N)c2cc1OC`, for which the “activity change, negative = lower viability” value was -0.946%.
For `O=C(N/N=C/c1ccc([N+](=O)[O-])o1)c1ccc(O)cc1`, the Potency is 25.1 µM (active).
As to `CCCCOC(=O)c1ccc(N)cc1`, the “activity change, negative = lower viability” value was -1.75%.
For `CNC(=O)c1ccccc1Sc1ccc2c(/C=C/c3ccccn3)n[nH]c2c1`, the “activity change, negative = lower viability” value is -19.7%.
`CC(C=CC1=C(C)CCCC1(C)C)=CC=CC(C)=CC(=O)O`: the Potency was 0.544 µM (active).
As to `COc1cc([C@@H]2c3cc4c(cc3[C@@H](O[C@@H]3O[C@@H]5CO[C@@H](c6cccs6)O[C@@H]5[C@H](O)[C@@H]3O)[C@H]3COC(=O)[C@H]23)OCO4)cc(OC)c1O`, the Potency was 1.72 µM (active).

The values above are taken from PubChem BioAssay (NCATS).
